RGS12 GoLoco inh: qHTS Assay for Inhibitors of RGS12 GoLoco Motif Activity (Red Fluorophore); Guanine nucleotide-binding protein G(i) subunit alpha-1 (Homo sapiens), P63096; Gai1:RGS12 GoLoco peptide FP, rhodamine, 10 min; Potency, µM (highest dose often 61.6 µM), hits mostly inhibitors; 230,000 tested, 0.44% active; AID 880, 2007; active means well fitted inhibition curve with a large enough effect, not every such curve was filed as active; inactive means no such curve, though single readings can be large or run the other way; further: nearly all actives have a fitted effect of over 30% in size
Target sequence (P63096 whole entry, looked up): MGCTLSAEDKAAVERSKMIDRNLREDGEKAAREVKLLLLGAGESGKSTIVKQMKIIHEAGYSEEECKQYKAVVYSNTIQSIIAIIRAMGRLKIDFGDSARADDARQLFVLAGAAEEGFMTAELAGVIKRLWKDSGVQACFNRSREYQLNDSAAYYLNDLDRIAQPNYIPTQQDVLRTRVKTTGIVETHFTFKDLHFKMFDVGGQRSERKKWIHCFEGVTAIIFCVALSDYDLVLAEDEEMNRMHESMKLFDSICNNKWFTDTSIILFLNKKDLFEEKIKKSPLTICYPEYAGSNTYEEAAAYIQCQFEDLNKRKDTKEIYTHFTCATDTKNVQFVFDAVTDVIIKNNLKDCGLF
PNC inhibitor: High Content Assay for Compounds that inhibit the Assembly of the Perinucleolar Compartment | PC3M PTB-GFP, PNC prevalence imaging, 16 h; hits give low values | activity change (PNC), negative = inhibition, % at 10 µM | 140,000 tested, 3.1% active | AID 2417, 2010;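 active means readout at or below -70, meaning at least 70% loss of cells showing the perinucleolar compartment, a nuclear body marking cancer cells; inconclusive means readout between -30 and a set limit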
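Compounds are pinned in duplicate onto adhered PC3M cells stably expressing GFP-tagged PTB and incubated 16 h at 37 C. Cells are then fixed, nuclei stained with Hoechst, and PNC-positive cells counted.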
HPGD block: qHTS Assay for Inhibitors of HPGD (15-Hydroxyprostaglandin Dehydrogenase); purified HPGD, NADH fluorescence kinetic, PGE2 substrate; Potency, µM, most hits filed as inhibitors; 150,000 tested, 4.3% active; AID 894, 2007
Target sequence (P15428 whole entry, looked up): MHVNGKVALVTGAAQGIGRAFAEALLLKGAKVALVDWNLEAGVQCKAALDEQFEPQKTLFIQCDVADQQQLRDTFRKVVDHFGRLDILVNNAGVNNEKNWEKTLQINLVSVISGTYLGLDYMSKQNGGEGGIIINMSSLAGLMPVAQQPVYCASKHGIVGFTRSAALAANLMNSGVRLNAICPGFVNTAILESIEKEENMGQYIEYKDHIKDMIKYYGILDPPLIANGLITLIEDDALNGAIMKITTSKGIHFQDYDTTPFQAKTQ
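20 nM HPGD preincubated 15 min at room temperature with compound in 50 mM Tris-HCl pH 8, 0.01% Tween 20. Started with 1 mM NAD+ and 30 uM prostaglandin E2; NADH fluorescence (360/450 nm) read 5 times over 30-s intervals, last minus first.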
HTT aggregate: qHTS Multiplex Assay to Identify Dual Action Probes in a Cell Model of Huntington: Aggregate Formation (GFP); PC12 HttQ103-GFP aggregates, Acumen cytometry, 40 h; Potency, µM (top dose mostly 46.1 µM), actives largely listed as inhibitors; 220,000 tested, 1.1% active; AID 1688, 2009; active means well fitted curve in the direction sought with a large enough effect; inconclusive means small, poorly fitted or top-dose-only effect, or another doubt; inactive means no such curve, though single readings can be large; an effect the other way counts as inactive or inconclusive; further: nearly all actives have a fitted effect of over 60% in size
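Ecdysone-promoter PC12 model expressing HTT exon 1 Q103 fused to GFP, induced by tebufenozide at 100 nM final. Compounds titrated; aggregates sized 1–25 µm scored on a 488 nm laser cytometer.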
HTT ATP protect: qHTS Multiplex Assay to Identify Dual Action Probes in a Cell Model of Huntington: Cytoprotection (ATP) | PC12 HTT-Q103 induced, cytoprotection, ATP luminescence, 40 h | Potency, µM (doses to about 56.4 µM), actives largely listed as activators | 230,000 tested, 0.14% active; active means well fitted curve in the direction sought with a large enough effect; inconclusive means small, poorly fitted or top-dose-only effect, or another doubt; inactive means no such curve, though single readings can be large; an effect the other way counts as inactive or inconclusive; further: nearly all actives have a fitted effect of over 45% in size
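Rat PC12, Q103 Htt exon1-GFP fusion, ecdysone promoter; tebufenozide inducer 100 nM final; compound titration; qHTS, 1500 cells/well; ATPlite luminescent read.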
ALDH1A1 block: qHTS Assay for Inhibitors of Aldehyde Dehydrogenase 1 (ALDH1A1); AID 1030, 2008; Potency, µM (titrated, usually from 75.3 µM), hits mostly inhibitors; 220,000 tested, 7.3% active; Aldehyde dehydrogenase 1A1 (Homo sapiens), P00352; Purified ALDH1A1, NADH fluorescence, propionaldehyde substrate
Numbers stand for hits; n = inactive; u = inconclusive; x = not tested or not shown; [ ] = another dose, or the depositor's remark. A selection: hits, their analogues and other compounds. The true share with any hit is near 11%. Unless noted, the call rests on the fitted dose curve; in most records, active means well fitted inhibition curve with a large enough effect (not every such curve was filed as active); inconclusive means small, poorly fitted or top-dose-only effect, or another doubt; inactive means no such curve, though single readings can be large or run the other way.

SMILES | RGS12 GoLoco inh | PNC inhibitor | HPGD block | HTT aggregate | HTT ATP protect | ALDH1A1 block
O=c1c2ccccc2nc(-c2ccccc2)n1/N=C/c1ccc([N+](=O)[O-])cc1 | n | n | n | n | n[10 µM] | n
CCOC(=O)N1CCN(S(=O)(=O)c2ccc(OCC(=O)OC)cc2)CC1 | n | n | n | n | n[0.074 µM] | n
CCCC(=O)C1=C(O)C(C(=O)OC)C(C)(C)CC1=Nc1ccc(N)cc1 (stereo not given) | n | n | n | n | n | n
Cc1ccc(C(=O)CNc2ccccc2C)cc1 | n | u | n | n | n[10 µM] | 11.2µM
O=C(CO/N=C/c1ccccc1OC(F)F)NCc1cccs1 | n | n | 16µM | n | n[10 µM] | n
COc1ccc(-c2cc(C(=O)NCc3cccs3)no2)cc1OC | x | x | x | x | n | x
CCN(CC)S(=O)(=O)c1ccc2oc(C(=O)NCC3COc4ccccc4O3)c(C)c2c1 (stereo not given) | n | n | n | u | n | 14µM
C/C(CCC(C)C)=N\NC(=S)NCc1ccccc1 | n | x | x | n | n[10 µM] | n
O=C(O)c1ccc(SSc2ccc(C(=O)O)cn2)nc1 | n[14.2 µM] | x | 4µM | x | n[10 µM] | u
CCOc1cc2[nH]c(=S)n(CCCOC)c(=O)c2cc1OCC | n | u | n | 4µM | u | u
CCCN1C(=O)/C(=C/c2ccc(OCC(=O)OCC)cc2)NC1=S | n | x | x | n | n | 1µM
C[N+]1(CC(=O)OCCCc2ccccc2)CCOCC1 | 12.6µM | n | n | n | n | n
CC(=O)c1cccc(NC(=O)CCS(=O)(=O)c2cccc3nsnc23)c1 | n | u | 28µM | n[9.22 µM] | n | 22µM
Cc1cc(C)nc(N/N=C/c2ccccc2)n1 | n | n | 14.1µM | n | n | 10µM
CC(C)OCCCN1C=C2C(=O)C(C)(OC(=O)C3CCCC3)C(=O)C=C2C=C1c1ccsc1 (stereo not given) | n[14.2 µM] | x | n | x | n[10 µM] | u
CCCN1C(=O)/C(=C/c2ccc(N3CCCC3)c(C)c2)NC1=S | n | u | n | 13µM | n | 0.22µM
CC(C)=NOCc1ccc(-c2cn([C@@H]3COC[C@@H]3O)nn2)cc1 | x | x | x | x | n[10 µM] | n[13.5 µM]
COc1ccc(S(=O)(=O)N2N=C(c3ccc(NS(C)(=O)=O)cc3)CC2c2ccco2)cc1 (stereo not given) | n | x | x | n | n | 22µM
COC(=O)c1oc2c(c1C)C(=O)CC(C)(C)C2 | n | x | x | n[9.22 µM] | n | u
Cc1ccc(-c2nnc(SCC(=O)N3CCOCC3)nc2-c2ccc(C)cc2)cc1 | n | n | 17.8µM | n | n | u
Cc1cccc(C)c1NC(=O)CSc1nnc(-c2ccco2)c(-c2ccco2)n1 | n | n | 28µM | n | n | 7.1µM
CCCCCCCCCCOCCC(=O)O | n | x | n | x | n | n
CCC(C)Oc1cccc(OCCCCN2C(=O)NC(C)(C)C2=O)c1 (stereo not given) | n | -96 | n | n | n[10 µM] | n
O=C(c1ccco1)N1CCN(Cc2nnnn2CC2CCCO2)CC1 (stereo not given) | n | x | x | n[9.22 µM] | n[10 µM] | 20µM
COc1ccccc1NC(=O)CN1CCN(CC(=O)Nc2ccc(OCc3ccccc3)cc2)CC1 | n | n | n | u | n | u
SMILES | RGS12 GoLoco inh | PNC inhibitor | HPGD block | HTT aggregate | HTT ATP protect | ALDH1A1 block
CC/C(=N\NC(=O)c1ccc(CN(C)S(=O)(=O)c2ccc(C)cc2)cc1)c1ccc(OC(F)F)cc1 | n | n | n | n | n[10 µM] | 13µM
O=C(N/N=C/c1ccc[nH]1)c1ccc(COc2cccc3cccnc23)cc1 | n | x | x | n | n | n
O=C(c1ccc([N+](=O)[O-])cc1[N+](=O)[O-])N1CCCC1 | n | x | x | n[9.22 µM] | n[10 µM] | n
Cc1cccc(OCc2n[nH]c(=S)o2)c1C | n | x | x | x | x | 18µM
Cc1cccc(Cc2nnc(CCC(=O)N(C)C3CCOC3)o2)c1 (stereo not given) | n | x | x | n[9.22 µM] | n[10 µM] | n
C/[N+]([O-])=C\CC(=O)c1ccc(-c2ccccc2)cc1 | n | x | x | n | n | 28µM
c1ccc2c(c1)SCc1nnc(-c3ccncc3)n1-2 | n | x | x | n[9.22 µM] | n[10 µM] | x
Cc1nn(C)c(Cl)c1CN1CCN(CC(C)C)C(CCO)C1 (stereo not given) | n | x | x | n | n | u
CCCOc1ccc2c3c(c(=O)oc2c1OCCC)CCCC3 | n | -111.4 | u | n | n | u
Cc1noc(C)c1-c1ccc2ncnc(NCc3cccs3)c2c1 | n | x | x | x | n | u
Cc1cccc(Sc2ccc([N+](=O)[O-])cn2)c1 | n | n | n | n | x | n
O=C(CCc1ccccc1)NNC(=O)Cc1ccc(Cl)cc1 | n | x | x | n | n | n
CCN1C(=O)[C@H]2[C@H]3[C@H](O)[C@H](O)C/C(=N/NC(=O)OCc4ccccc4)[C@H]3CC[C@@H]2C1=O | x | x | x | x | n[10 µM] | n[13.5 µM]
COc1cc(/C=N/NC(=O)CSc2cc(C)c(Br)cc2C)ccc1O | n | n | n | u | n | n
O=C(NC(=S)Nc1ccc(N2CCOCC2)c(Cl)c1)c1cncc(Br)c1 | n | u | 22µM | n | x | 7.9µM
Fc1ccc(NC(=S)Nc2cccc3cnccc23)cc1 | n | x | x | u | n[10 µM] | 7.9µM
Cn1c(=O)c(-c2ccccc2)nc2cnc(N3CCOCC3)nc21 | n | x | x | x | n | u
CN(C)c1ccc(/C=C/C(=O)c2cccc(Br)c2)cc1 | n | n | n | n | n | 7.08µM
COC(=O)CC1C(=O)NCCN1C(=S)NC(=O)c1sc2ccccc2c1Cl (stereo not given) | n | x | x | x | n[10 µM] | 13µM
O=C(COc1ccccc1-c1ccccc1)N/N=C/c1ccc2ccccc2c1 | n | -116 | n | n | n[10 µM] | n
CC12COC3(C(=O)Nc4ccccc4F)CC1CCC32C (stereo not given) | n | x | x | n | n | n
CCN1/C(=C/c2cc[n+](C)cc2)C=Cc2cc(C)ccc21 | n | u | n | 8.9µM | n[10 µM] | u
CC(=O)Cc1cc2cc([N+](=O)[O-])ccc2oc1=O | n | x | x | n[9.22 µM] | n[10 µM] | x
O=C(O)C1CCCNC1 (stereo not given) | n | -83 | n | n | x | n
O=C(O)/C=C/c1cccc(B(O)O)c1 | n | x | n | x | n | n
COc1ccc2nc(SCC(=O)Nc3ccccc3)[nH]c2c1 | n | -107 | n | n | x | n

Screening results (PubChem BioAssay)
